The text below walks through data of PubChem BioAssay.

The nature of the assay: JC-1 mitochondrial signal, unstimulated myeloma cells – cell-based, JC-1 fluorescence, RPMI8226, 24 h, 100 nL compound, profiling panel (AID 1169). Further: test concentration not given here. The following applies: JC-1 mitochondrial potential fluorescence, higher = more signal.
`[N-]=[N+]=NCc1ccccc1C[C@@]1(C(=O)N2CCCCC2)N=C(c2ccc(OCCCO)cc2)O[C@@H]1c1ccccc1`: the z-score is -1.28.

Turning to `O=C1O[C@@H](c2ccccc2)[C@@H](c2ccccc2)N2[C@@H](c3ccc(OCCO)cc3)[C@]3(C(=O)Nc4ccccc43)[C@@H](C(=O)O)[C@H]12`, the z-score is -0.0788.

Molecule `CC(CO)N1C(=O)[C@@H]2[C@H]3C(=O)OCC=C[C@H]3OC23C=CCN(C(C)(C)C)C(=O)[C@@H]13` (stereo partly drawn) registered a z-score of 0.127.

Turning to `CN1C(=O)C2C=CC(C(O)c3cccc4ccccc34)N(N3CCCCC3)C2C1=O` (stereo not drawn), the z-score worked out at 0.776.

Molecule `CN(C)C(=O)[C@]1(CCS(=O)(=O)c2ccccc2)N=C(c2ccc(OCCCO)cc2)O[C@@H]1c1ccccc1N=[N+]=[N-]` showed a z-score of -1.18.

`COC(=O)[C@@]1(Cc2ccc(F)cc2)[C@H]2c3cc(C(=O)N4CCCC4)n(CCc4ccc(O)c(O)c4)c3C[C@H]2CN1C(=O)c1ccccc1` showed a z-score of -0.788.

Regarding `CN(C)CCCNC(=O)[C@@]1(c2ccc([N+](=O)[O-])cc2)CC(=O)N(CC23CC4CC(CC(C4)C2)C3)[C@@H]1c1ccc(CO)cc1I`, the z-score was -0.913.

`Cc1cc(C)c(C(O)C2C=CC3C(=O)NC(=O)C3N2Nc2ccc(Cl)cc2Cl)c(C)c1` (stereo not drawn) displayed a z-score of -1.02.

`COCCOC(=O)N1C(=O)[C@@]2(c3cc(C#CC4=CCCCC4)ccc31)[C@H](c1ccc(OCCO)cc1)N1[C@H](c3ccccc3)[C@H](c3ccccc3)OC(=O)[C@H]1[C@@H]2C(=O)N1CCN(c2ncccn2)CC1` had a z-score of -0.333.

Regarding `C=CCC(OC(C)=O)[C@@H]1[C@@H](N(Cc2ccc(-c3ccccc3)cc2)C(=O)Cc2ccc(F)cc2)c2cc(OCCCO)ccc2N1C(=O)Cc1ccc(OC)cc1` (stereo partly drawn), the z-score was -0.112.

Consider `COC(=O)[C@@]1(Cc2ccc(OC)cc2)[C@H]2c3cc(C(=O)N(C)C)n(C[C@H](O)CO)c3C[C@H]2CN1C(=O)c1ccccc1`, for which the z-score is -0.847.

`Cn1cccc1C(O)C1C=CC2C(=O)NC(=O)C2N1Nc1ccc(Cl)cc1Cl` (stereo not drawn) came in with a z-score of -0.929.

`COc1ccc([Si](C)(C)[C@@H]2[C@@H](CC(=O)N(CCO)Cc3ccccc3)O[C@]3(C(=O)N(Cc4cccc(N5C(=O)c6cccc7cccc5c67)c4)c4ccccc43)[C@H]2C)cc1` registered a z-score of -1.02.

Take `Cc1ccc(S[C@]2(C(=O)NCC(F)(F)F)CC(=O)N(Cc3ccccc3C(F)(F)F)[C@@H]2c2ccc(CO)cc2I)cc1`: the z-score was -0.597.

Regarding `CCOc1cc(C(O)C2C=CC3C(=O)N(c4ccccc4)C(=O)C3N2Nc2ccc(C#N)cc2)ccc1O` (stereo not drawn), the z-score was 0.674.

For the molecule `COCCOC(=O)N1C(=O)[C@@]2(c3ccccc31)[C@H](C(=O)N1CCN(c3ncccn3)CC1)[C@H]1C(=O)O[C@H](c3ccccc3)[C@H](c3ccccc3)N1[C@@H]2c1ccc(O)cc1`, the z-score worked out at 0.263.

`CCCC[C@@H]1C[C@H]1[C@@H](NC(=O)c1cccs1)c1ccc(C(F)(F)F)cc1` gave a z-score of 0.404.

Consider `COC(=O)c1ccc([C@H](NC(=O)c2ccco2)[C@]2(C)C[C@H]2C2CCCCC2)cc1`, for which the z-score was -0.89.

The molecule `O[C@@H](Cc1ccccc1)[C@@H](/C=C/C1CC1)N(CC#Cc1ccccc1)Cc1cccc(Cl)c1` yielded a z-score of 0.256.

`N#Cc1ccc(C(O)C2C=CC3C(=O)N(c4ccccc4)C(=O)C3N2Nc2ccccc2)cc1` (stereo not drawn) yielded a z-score of 0.173.

In turn, `CC(C)N1C(=O)c2ccccc2[C@@H](C(=O)NC2CC2)[C@@H]1c1ccc(CO)cc1` came in with a z-score of 0.108.

Regarding `COC(=O)c1nc2oc1CC[C@@H](CO)NC(=O)N(C)Cc1cnnn1C[C@H](Cc1ccccc1)NC2=O`, the z-score is -0.912.

`C=CCNC(=O)[C@@H]1[C@H]2C(=O)O[C@H](c3ccccc3)[C@H](c3ccccc3)N2[C@H](c2ccc(O)cc2)[C@@]12C(=O)N(C(=O)OCCOC)c1ccc(C#CC3(O)CCCCCC3)cc12` yielded a z-score of 0.244.

`O=C1C=C(c2ccccc2)C(=O)c2ccc([C@H]3Oc4ccccc4S(=O)(=O)N4CCC[C@@H]34)cc21` showed a z-score of -1.23.

The molecule `C=C(COC)/C(=C/C[C@H](OC(C)=O)c1ccc(OCCO)cc1)c1cc(C(=O)OC)ccc1OC` yielded a z-score of 0.0179.

The molecule `CC(C)[Si](C#C[Si](C(C)C)(C(C)C)C(C)C)(O[C@H](C)c1cn([C@H](CO)Cc2ccccc2)nn1)C(C)C` returned a z-score of 0.362.

Consider `CC1CC/C=C\[C@H]2OC34C=CCN(C(C)C)C(=O)[C@H]3N(CCCCCCO)C(=O)[C@@H]4C2C(=O)O1` (stereo partly drawn), for which the z-score was -0.426.

As to `CC1CC/C=C\[C@H]2OC34C=CCN(c5ccc(Cl)cc5)C(=O)[C@H]3N(CCCCCO)C(=O)[C@]4(C)C2C(=O)O1` (stereo partly drawn), the z-score is -0.909.
